Assay results: ChEMBL document CHEMBL1157539, “Thousands of chemical starting points for antimalarial lead identification” (Nature, 2010)

Test system: Plasmodium falciparum
Assay: GSK_TCMDC: Inhibition of Plasmodium falciparum 3D7 in whole red blood cells, using parasite LDH activity as an index of growth. Test compounds present at 2uM
Type: functional

SMILES | Inhibition [%]
O=C(/C=C/c1ccc(-c2nc3ccc(Cl)cc3[nH]2)cc1)NC1CCN(Cc2ccccc2)CC1 | 100
COc1ccc(CN2CCC(NCc3cccc([N+](=O)[O-])c3)CC2)cc1.O=C(O)C(F)(F)F | 92
CCCCCCCN1CC[C@@H](CCCc2ccnc3ccc(OCCC4CCNCC4)cc23)[C@@H](CC)C1.Cl | 100
CC(C)(C)c1cc([N+](=O)[O-])cc(C(=O)Nc2ccccc2C(F)(F)F)c1O | 96
CCCN(CC1CC1)c1nc(C)nc2c(-c3ccccc3)cc(C)cc12 | 96
O=C(Nc1cccc(CN2CCCN(CC3CC3)CC2)c1)c1ccc(-c2ccccc2)cc1.O=C(O)C(F)(F)F | 96
O=C(CNC1CCCCC1)Nc1cccc(C(=O)Nc2cccc(C(F)(F)F)c2)c1.O=C(O)C(=O)O | 93
NC(=O)c1cccc(C(=O)Nc2cccc(-c3ccc(-c4nc5ccccc5[nH]4)s3)c2)c1 | 95
CCc1ccc(C(=O)NC(=O)c2ccccc2O)cc1 | 95
COc1ccc(-c2ccc(CNC(=O)c3cccc(C#N)c3)c(F)c2)cc1CN1CCCN(C)CC1.O=C(O)C(F)(F)F | 99
Nc1nccc2ccc(-c3ccc(Oc4ccccc4)cc3)cc12.O=C(O)C(F)(F)F | 98
COc1cccc(C(=O)Nc2ccc(Nc3nc(C)cc(N(C)C)n3)cc2)c1 | 92
O=C(CCc1c[nH]cn1)Nc1ccc(-c2ccc(-c3nc4ccccc4[nH]3)cc2)cc1 | 98
COc1ccc(N2C(N)=NC(N)=NC2(C)C)cc1OC.Cl | 95
